The full data set covers some 8,800 targets. This sample favours those with a hit. About 0.5% of all pairs of compound and target were hits. Unmarked numbers belong to inactive results.

UniProt Q14019, sequence (Q14019 whole entry, looked up): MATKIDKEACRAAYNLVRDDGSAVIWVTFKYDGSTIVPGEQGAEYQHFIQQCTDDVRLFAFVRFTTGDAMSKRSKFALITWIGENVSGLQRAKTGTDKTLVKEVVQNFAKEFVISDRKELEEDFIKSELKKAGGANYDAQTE
UniProt O15111, sequence (O15111 whole entry, looked up): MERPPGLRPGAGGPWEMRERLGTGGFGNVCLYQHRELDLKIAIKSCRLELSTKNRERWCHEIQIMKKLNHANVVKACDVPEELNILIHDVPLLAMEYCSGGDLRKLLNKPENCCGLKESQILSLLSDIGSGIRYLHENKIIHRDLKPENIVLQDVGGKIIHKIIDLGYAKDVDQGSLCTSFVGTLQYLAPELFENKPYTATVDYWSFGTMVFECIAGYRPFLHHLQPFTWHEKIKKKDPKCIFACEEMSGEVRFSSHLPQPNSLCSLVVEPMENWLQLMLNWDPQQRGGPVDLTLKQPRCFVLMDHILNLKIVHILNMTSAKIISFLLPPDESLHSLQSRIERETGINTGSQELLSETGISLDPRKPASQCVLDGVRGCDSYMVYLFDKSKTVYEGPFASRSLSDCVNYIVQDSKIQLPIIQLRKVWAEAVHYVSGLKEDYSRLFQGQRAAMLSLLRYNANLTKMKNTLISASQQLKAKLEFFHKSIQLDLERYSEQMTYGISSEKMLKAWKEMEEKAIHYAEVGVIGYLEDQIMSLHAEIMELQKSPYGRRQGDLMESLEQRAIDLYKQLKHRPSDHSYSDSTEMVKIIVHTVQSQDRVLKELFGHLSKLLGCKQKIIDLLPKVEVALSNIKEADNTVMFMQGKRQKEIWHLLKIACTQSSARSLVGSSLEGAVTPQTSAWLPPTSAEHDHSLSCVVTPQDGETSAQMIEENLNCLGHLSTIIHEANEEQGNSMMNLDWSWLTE
UniProt P00374, sequence (P00374 whole entry, looked up): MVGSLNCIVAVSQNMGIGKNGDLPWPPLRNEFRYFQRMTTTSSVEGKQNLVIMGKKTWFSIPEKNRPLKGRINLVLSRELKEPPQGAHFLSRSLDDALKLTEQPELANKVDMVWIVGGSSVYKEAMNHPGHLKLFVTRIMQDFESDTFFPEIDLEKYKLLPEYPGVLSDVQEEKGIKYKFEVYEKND
UniProt Q8TB03, sequence (Q8TB03 whole entry, looked up): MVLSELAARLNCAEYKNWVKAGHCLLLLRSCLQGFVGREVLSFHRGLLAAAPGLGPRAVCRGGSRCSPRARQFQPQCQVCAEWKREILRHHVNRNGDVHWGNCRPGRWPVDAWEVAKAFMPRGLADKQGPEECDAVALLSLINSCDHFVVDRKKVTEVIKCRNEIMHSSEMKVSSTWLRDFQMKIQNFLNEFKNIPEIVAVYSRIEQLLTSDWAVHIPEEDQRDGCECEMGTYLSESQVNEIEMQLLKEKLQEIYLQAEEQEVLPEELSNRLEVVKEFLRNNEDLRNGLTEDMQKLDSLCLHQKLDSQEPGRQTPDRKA
UniProt Q8WWK9, sequence (Q8WWK9 whole entry, looked up): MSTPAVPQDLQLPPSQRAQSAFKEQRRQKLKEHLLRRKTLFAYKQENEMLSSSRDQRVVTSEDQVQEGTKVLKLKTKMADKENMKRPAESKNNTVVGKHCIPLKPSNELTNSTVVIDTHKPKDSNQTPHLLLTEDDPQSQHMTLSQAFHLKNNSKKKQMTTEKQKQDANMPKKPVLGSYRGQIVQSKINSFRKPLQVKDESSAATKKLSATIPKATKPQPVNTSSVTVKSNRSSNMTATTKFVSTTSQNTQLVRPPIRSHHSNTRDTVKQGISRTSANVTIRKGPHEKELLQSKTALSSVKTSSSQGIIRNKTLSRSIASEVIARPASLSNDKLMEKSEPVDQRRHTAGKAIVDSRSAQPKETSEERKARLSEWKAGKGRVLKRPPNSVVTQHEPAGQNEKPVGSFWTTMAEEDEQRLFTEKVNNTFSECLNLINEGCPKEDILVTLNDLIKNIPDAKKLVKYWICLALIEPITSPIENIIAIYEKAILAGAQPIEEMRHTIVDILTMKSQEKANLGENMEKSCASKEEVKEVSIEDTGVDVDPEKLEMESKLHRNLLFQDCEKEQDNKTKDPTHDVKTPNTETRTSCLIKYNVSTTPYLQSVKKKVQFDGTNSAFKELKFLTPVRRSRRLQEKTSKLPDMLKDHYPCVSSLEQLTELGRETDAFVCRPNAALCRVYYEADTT
UniProt Q9H5X1, sequence (Q9H5X1 whole entry, looked up): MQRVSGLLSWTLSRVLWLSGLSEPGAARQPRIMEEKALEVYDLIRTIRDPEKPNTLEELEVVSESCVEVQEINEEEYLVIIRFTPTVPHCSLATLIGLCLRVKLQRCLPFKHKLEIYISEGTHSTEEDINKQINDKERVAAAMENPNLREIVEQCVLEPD
UniProt Q9NSV4, sequence (Q9NSV4 whole entry, looked up): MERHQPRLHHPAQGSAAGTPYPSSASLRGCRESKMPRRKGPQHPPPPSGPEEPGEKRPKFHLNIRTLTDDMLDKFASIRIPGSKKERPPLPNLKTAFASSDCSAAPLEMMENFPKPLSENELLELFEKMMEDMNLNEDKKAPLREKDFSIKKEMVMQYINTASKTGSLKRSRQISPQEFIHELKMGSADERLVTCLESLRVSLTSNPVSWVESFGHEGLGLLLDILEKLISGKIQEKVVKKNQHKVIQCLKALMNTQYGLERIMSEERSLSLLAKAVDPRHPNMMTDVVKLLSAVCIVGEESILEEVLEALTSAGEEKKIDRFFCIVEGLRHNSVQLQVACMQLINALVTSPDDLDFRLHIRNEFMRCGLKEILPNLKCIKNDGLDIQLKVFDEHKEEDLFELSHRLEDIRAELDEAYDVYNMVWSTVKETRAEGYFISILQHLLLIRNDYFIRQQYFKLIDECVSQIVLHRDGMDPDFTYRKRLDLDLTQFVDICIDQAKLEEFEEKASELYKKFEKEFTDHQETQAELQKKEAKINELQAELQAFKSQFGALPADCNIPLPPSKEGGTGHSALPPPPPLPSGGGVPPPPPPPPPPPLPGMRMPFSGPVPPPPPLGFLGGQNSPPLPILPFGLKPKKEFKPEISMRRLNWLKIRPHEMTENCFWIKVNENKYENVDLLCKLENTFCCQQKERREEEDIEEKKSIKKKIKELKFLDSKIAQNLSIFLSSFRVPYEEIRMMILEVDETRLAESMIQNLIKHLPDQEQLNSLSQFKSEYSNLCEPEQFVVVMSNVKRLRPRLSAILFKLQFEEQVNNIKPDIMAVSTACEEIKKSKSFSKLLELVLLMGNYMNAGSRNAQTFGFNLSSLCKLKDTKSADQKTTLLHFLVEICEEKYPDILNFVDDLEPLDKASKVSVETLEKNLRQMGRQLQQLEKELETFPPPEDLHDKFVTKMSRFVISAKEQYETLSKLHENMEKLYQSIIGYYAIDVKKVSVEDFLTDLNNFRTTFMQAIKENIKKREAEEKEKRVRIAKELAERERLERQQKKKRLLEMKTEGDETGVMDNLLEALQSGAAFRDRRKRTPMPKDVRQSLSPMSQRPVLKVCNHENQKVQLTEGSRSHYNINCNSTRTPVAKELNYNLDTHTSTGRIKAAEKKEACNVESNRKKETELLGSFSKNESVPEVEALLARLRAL
UniProt Q9UHD1, sequence (Q9UHD1 whole entry, looked up): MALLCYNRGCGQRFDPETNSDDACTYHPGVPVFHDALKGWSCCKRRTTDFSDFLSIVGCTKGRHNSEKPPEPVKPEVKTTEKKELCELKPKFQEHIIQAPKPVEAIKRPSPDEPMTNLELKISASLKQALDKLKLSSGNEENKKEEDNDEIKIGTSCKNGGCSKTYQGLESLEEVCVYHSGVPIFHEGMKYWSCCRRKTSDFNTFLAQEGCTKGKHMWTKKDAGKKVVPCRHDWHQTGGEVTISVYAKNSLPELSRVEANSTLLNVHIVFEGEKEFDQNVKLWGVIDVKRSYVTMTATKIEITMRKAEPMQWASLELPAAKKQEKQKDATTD
UniProt P31146, sequence (P31146 whole entry, looked up): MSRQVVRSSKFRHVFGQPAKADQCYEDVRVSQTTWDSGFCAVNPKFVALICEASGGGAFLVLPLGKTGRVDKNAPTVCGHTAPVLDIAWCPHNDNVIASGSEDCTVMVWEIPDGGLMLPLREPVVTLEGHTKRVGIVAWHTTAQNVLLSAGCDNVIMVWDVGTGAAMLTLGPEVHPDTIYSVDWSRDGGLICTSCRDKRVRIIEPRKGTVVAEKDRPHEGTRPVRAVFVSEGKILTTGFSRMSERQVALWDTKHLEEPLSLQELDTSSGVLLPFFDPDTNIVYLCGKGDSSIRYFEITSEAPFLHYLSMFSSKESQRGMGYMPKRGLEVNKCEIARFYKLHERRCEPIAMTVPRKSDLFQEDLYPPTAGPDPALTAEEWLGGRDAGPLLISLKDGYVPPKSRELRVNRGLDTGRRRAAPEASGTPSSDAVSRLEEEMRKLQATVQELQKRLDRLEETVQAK
UniProt P41240, sequence (P41240 whole entry, looked up): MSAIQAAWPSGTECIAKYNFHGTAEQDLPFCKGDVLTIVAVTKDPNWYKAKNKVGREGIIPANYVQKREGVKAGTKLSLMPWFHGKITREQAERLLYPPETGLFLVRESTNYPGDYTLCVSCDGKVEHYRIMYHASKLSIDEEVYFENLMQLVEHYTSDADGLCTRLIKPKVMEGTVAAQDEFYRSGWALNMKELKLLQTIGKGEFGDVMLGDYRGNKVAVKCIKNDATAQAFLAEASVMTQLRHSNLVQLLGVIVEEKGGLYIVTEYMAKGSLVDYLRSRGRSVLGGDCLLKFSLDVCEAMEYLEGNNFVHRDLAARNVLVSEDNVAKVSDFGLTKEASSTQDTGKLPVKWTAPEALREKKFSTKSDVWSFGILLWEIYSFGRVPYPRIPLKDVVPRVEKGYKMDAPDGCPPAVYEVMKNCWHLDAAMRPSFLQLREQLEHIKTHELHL
UniProt Q9P003, sequence (Q9P003 whole entry, looked up): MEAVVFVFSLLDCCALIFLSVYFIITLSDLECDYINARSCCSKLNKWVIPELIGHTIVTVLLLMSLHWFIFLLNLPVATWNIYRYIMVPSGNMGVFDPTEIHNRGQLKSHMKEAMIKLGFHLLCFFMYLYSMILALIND

Compound in the first test: CC1=C(C=C(C=C1)NC(=O)C2=CC(=CC=C2)C(C)(C)C#N)NC3=CC4=C(C=C3)N=CN(C4=O)C
Briefly: log2 fold change, soluble protein after heating vs DMSO (PISA); higher = thermal stabilisation; K562 lysate, 10 uM; active = over 0.2 and 3.5 SD of the protein, either way, in both replicates (recomputed). The method in brief:
(§1)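 Quantification was by TMTpro 16plex LC-MS/MS with equalised channel sums, applied to the supernatant after 21,000xg for 90 min. Samples were crude K562 extract at 1 mg/mL protein in PBS pH 7.4 with 1 mM MgCl2, treated with 10 μM compound for 30 min, heated for 3 min across 48°C-58°C, pooled and brought to 0.5% NP-40 at 4°C. Values are log-two fold changes in thermal stability relative to solvent controls, from duplicates.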
As for CKAP2 (UniProt Q8WWK9), the log2 fold change is 0.003.
On the same count and under the same terms, the result for CIC (UniProt I3L2J0) reads 0.029.
On the same count and under the same terms, the result for COTL1 (UniProt Q14019) reads -0.019; that for CHORDC1 (UniProt Q9UHD1), 0.023.
Same read-out and setting: as for CXorf38 (UniProt Q8TB03), the figure is -0.002; as for DHFR (UniProt P00374), -0.029.
In the case of CORO1A (UniProt P31146), the log2 fold change is 0.025.
As for CHUK (UniProt O15111), the log2 fold change was -0.013.
The same measure, in the same setting: as for DIAPH3 (UniProt Q9NSV4), the figure is -0.011.
Same read-out and setting: as for CIP2A (UniProt Q8TCG1), the figure is 0; as for CIAO2A (UniProt Q9H5X1), -0.026.

Compound in the next test: CC1=C(C=C(C=C1)NC(=O)C2=CC(=CC=C2)N(C)C)NC(=O)C3=CC=C(C=C3)O
The description is as above. The method, boiled down:
as §1
Consider DLGAP5 (UniProt Q15398), for which the log2 fold change is 0.016.
The same measure, in the same setting: the result for DCTN1 (UniProt Q14203) reads 0.009; that for DOCK10 (UniProt Q96BY6), -0.045.
The same measure, in the same setting: the result for DFFB (UniProt O76075) reads -0.07; that for CWC22 (UniProt Q9HCG8), 0.028; that for CHMP4A isoform 2 (UniProt Q9BY43), -0.03.
Still for that read-out and setting: the result for DDX54 isoform 2 (UniProt Q8TDD1) reads -0.006; that for DLG3 isoform 2 (UniProt Q92796), -0.033.
Consider COG3 (UniProt Q96JB2), for which the log2 fold change is 0.044.
Still for that read-out and setting: the result for CMPK2 (UniProt Q5EBM0) reads -0.018; that for CNOT6L (UniProt Q96LI5), -0.041; that for CSK (UniProt P41240), -0.015.
Still for that read-out and setting: the result for CYP24A1 (UniProt Q07973) reads 0.007; that for DAZAP1 (UniProt Q96EP5), -0.031.
The same measure, in the same setting: as for CNIH4 (UniProt Q9P003), the figure is 0.211; as for DNM2 (UniProt P50570), 0.006.
As to CMIP (UniProt Q8IY22), the log2 fold change was 0.029.
With COQ9 (UniProt O75208), the log2 fold change was 0.037.
For the target CNOT2 (UniProt Q9NZN8), the log2 fold change was -0.007.
Same read-out and setting: the result for DOCK8 (UniProt Q8NF50) reads 0.057; that for CSNK2B (UniProt P67870), -0.015.
Still for that read-out and setting: as for CPT1A (UniProt P50416), the figure is -0.008; as for DNAH10 (UniProt Q8IVF4), -0.014.
Still for that read-out and setting: the result for CKAP2 (UniProt Q8WWK9) reads -0.027; that for CIC (UniProt I3L2J0), 0.02.
COTL1 (UniProt Q14019): the log2 fold change is -0.015.
On the same count and under the same terms, as for CHORDC1 (UniProt Q9UHD1), the figure is 0.033.
Still for that read-out and setting: as for CXorf38 (UniProt Q8TB03), the figure is -0.015; as for DHFR (UniProt P00374), 0.025.
On the same count and under the same terms, the result for CORO1A (UniProt P31146) reads -0.036; that for CHUK (UniProt O15111), 0.009; that for DIAPH3 (UniProt Q9NSV4), 0.038.
For the target CIP2A (UniProt Q8TCG1), the log2 fold change is 0.059.
For CIAO2A (UniProt Q9H5X1), the log2 fold change was -0.067.

Compound in the next test: CC1=CC=C(C=C1)SC2=C3C=C(SC3=CN=C2)C(=O)N
Described as above. The method, boiled down: as §1
With DLGAP5 (UniProt Q15398), the log2 fold change was -0.003.
The same measure, in the same setting: as for DCTN1 (UniProt Q14203), the figure is 0.011; as for DOCK10 (UniProt Q96BY6), 0.022.
With DFFB (UniProt O76075), the log2 fold change was -0.039.
CWC22 (UniProt Q9HCG8): the log2 fold change was -0.009.
The same measure, in the same setting: the result for CHMP4A isoform 2 (UniProt Q9BY43) reads -0.007; that for DDX54 isoform 2 (UniProt Q8TDD1), 0.013.
With DLG3 isoform 2 (UniProt Q92796), the log2 fold change was 0.024.
As to COG3 (UniProt Q96JB2), the log2 fold change is 0.02.
The same measure, in the same setting: as for CMPK2 (UniProt Q5EBM0), the figure is -0.01; as for CNOT6L (UniProt Q96LI5), 0.016.
Still for that read-out and setting: the result for CSK (UniProt P41240) reads -0.054.
On the same count and under the same terms, the result for CYP24A1 (UniProt Q07973) reads -0.067.
Turning to DAZAP1 (UniProt Q96EP5), the log2 fold change was -0.009.
Still for that read-out and setting: the result for CNIH4 (UniProt Q9P003) reads -0.024; that for DNM2 (UniProt P50570), 0.004.
Still for that read-out and setting: the result for CMIP (UniProt Q8IY22) reads 0.004; that for COQ9 (UniProt O75208), 0.
Same read-out and setting: the result for CNOT2 (UniProt Q9NZN8) reads 0.011; that for DOCK8 (UniProt Q8NF50), -0.011.
CSNK2B (UniProt P67870): the log2 fold change was -0.016.
In the case of CPT1A (UniProt P50416), the log2 fold change is 0.017.
With DNAH10 (UniProt Q8IVF4), the log2 fold change is -0.051.
Same read-out and setting: the result for CKAP2 (UniProt Q8WWK9) reads 0.03; that for CIC (UniProt I3L2J0), 0.028.
Turning to COTL1 (UniProt Q14019), the log2 fold change is -0.004.
The same measure, in the same setting: the result for CHORDC1 (UniProt Q9UHD1) reads 0.006; that for CXorf38 (UniProt Q8TB03), 0.025.
On the same count and under the same terms, the result for DHFR (UniProt P00374) reads 0.033; that for CORO1A (UniProt P31146), 0.012; that for CHUK (UniProt O15111), -0.016.
Consider DIAPH3 (UniProt Q9NSV4), for which the log2 fold change is -0.035.
For the target CIP2A (UniProt Q8TCG1), the log2 fold change is -0.033.
Same read-out and setting: as for CIAO2A (UniProt Q9H5X1), the figure is -0.02.

Values taken from the supplement of paper PMC10849652.
